High-throughput results deposited in PubChem by Milwaukee Institute for Drug Discovery.
Compounds with a hit are over-represented: about 6.9% of the library has one in this group of screens.
Cy5 interf NS3h – counter-screen for HCV NS3 helicase inhibitors: fluorescence interference | Cy5-dT15 DNA with NS3h; actives lie on both sides; signal over control mean, under 1 quenches | fluorescence interference ratio at 100 µM | hit rate 6% among 16,000 | AID 720488;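 active = compound fluorescence over control fluorescence at most 0.8, a quencher, or at least a set upper limit, an enhancer; inactive = ratio between 0.8 and the set upper limit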
NS3h inh CB – hepatitis C NS3 helicase inhibition, primary screen; hit rate 1.6% among 16,000; inhibition, % at 100 µM; AID 687043; NS3h Cy5-dT15 DNA binding, fluorescence polarization;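 active = inhibition above the average over every tested compound plus 3 SD, cut at about 40% in these data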
NS3h confirm – confirmation of hepatitis C virus NS3 helicase inhibitors; hit rate 20% among 240; NS3h binding to Cy5-dT15 DNA, fluorescence polarization; inhibition, % at 100 µM; shares compounds with NS3h inh CB;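 active = percent inhibition of 50% or more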
SSB-DNA FP CB – disrupts E. coli SSB binding to DNA in counter-screen; shares compounds with NS3h inh CB; E. coli SSB binding Cy5-dT15, fluorescence polarization; inhibition, % at 100 µM; hit rate 40% among 240; AID 720486;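 active = inhibition of at least 50%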;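 also: displacers lower Cy5 polarization so higher inhibition means more SSB displaced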
Target sequence (P0AGE0 whole entry, looked up): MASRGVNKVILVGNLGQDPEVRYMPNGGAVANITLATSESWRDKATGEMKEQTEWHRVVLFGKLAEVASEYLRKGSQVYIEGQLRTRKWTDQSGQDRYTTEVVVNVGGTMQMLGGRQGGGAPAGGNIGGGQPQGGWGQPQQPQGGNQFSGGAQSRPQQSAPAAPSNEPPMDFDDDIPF
Cy5 SSB interf – Cy5 fluorescence interference in NS3h counter-screen | hit rate 8% among 240 | fluorescence interference ratio at 100 µM | shares compounds with NS3h inh CB | AID 720487 | Cy5-dT15/E. coli SSB fluorescence interference; actives lie on both sides;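 active = fluorescence interference ratio at or above 1.2, signal boosting, or at or below 0.8, signal quenching; inactive = ratio between 0.8 and 1.2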;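 also: ratio of compound well signal to mean negative control signal so 1 means no effect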
Cy5 interf conf – Cy5 fluorescence interference, confirmation counter-screen | shares compounds with NS3h inh CB | Cy5-dT15 DNA/NS3h fluorescence interference counterscreen | fluorescence interference ratio at 100 µM, hits read low | hit rate 44% among 240 | AID 720489;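 active = fluorescence interference ratio at or below 0.8 quencher or at or above a set limitenhancer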;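 also: ratio of compound fluorescence to mean of negative controls so 1 means no interference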
The depositor's hits bear a star.

SMILES | Cy5 interf NS3h | NS3h inh CB | others
COc1ccc(N2C(=O)c3ccccc3NC2c2c(F)c(F)c(F)c(F)c2F)cc1 (configuration not stated) | 0.95 | 7
Cc1cc(C)c([N+](=O)[O-])cc1-c1ccc(/C=c2\sc3nc4ccccc4n3c2=O)o1 | 1.6* | 121* | NS3h confirm=14;SSB-DNA FP CB=32;Cy5 SSB interf=0.93;Cy5 interf conf=0.83
COc1cc(/C=N\N2C(=O)CSC2=S)ccc1OCCOc1ccc(C(C)(C)C)cc1 | 1.1 | 11
COc1ccc(C(=O)N/C(=C/c2ccc(-c3ccc(Cl)cc3)o2)C(=O)N(C)C)cc1 | 0.86 | 20
O=C(/C=C\Nc1ccc(Br)cn1)c1ccc(Cl)cc1 | 0.95 | -1
CCN(CC)c1ccc(N=Cc2c(O)[nH]c(=S)[nH]c2=O)cc1 | 0.73* | 94* | NS3h confirm=54*;SSB-DNA FP CB=70*;Cy5 SSB interf=0.91;Cy5 interf conf=0.79*
O=c1[nH]c(=S)n(-c2ccccc2F)c(O)c1C=C1C=CC=N1 | 0.57* | 114* | NS3h confirm=48;SSB-DNA FP CB=128*;Cy5 SSB interf=0.74*;Cy5 interf conf=0.6*
O=C1C(=Cc2ccccc2Br)C(=O)c2ccccc21 | 0.91 | 74* | NS3h confirm=51*;SSB-DNA FP CB=11;Cy5 SSB interf=0.98;Cy5 interf conf=0.97
O=Cc1ccc(OC(=O)c2ccc(I)cc2)cc1 | 1 | -7
CCOC(=O)c1sc(NC(=O)CCCOc2ccc(Cl)cc2Cl)nc1C | 0.97 | 22 | NS3h confirm=2;SSB-DNA FP CB=2;Cy5 SSB interf=0.97;Cy5 interf conf=0.75*
O=C(c1ccccc1O)N1N=C(c2ccc(Br)cc2)CC1(O)C(F)(F)F (configuration not stated) | 0.92 | 5
O=C(CCc1ccccc1)Nc1cc(Cl)cc(Cl)c1 | 1 | 8
CCOc1ccc(C(O)c2nccn2CC)cc1 (configuration not stated) | 1 | 0
Cc1c(Cl)c(C(F)(F)F)nn1CC(=O)Nc1ccccc1C(F)(F)F | 1 | 2
COc1ccc(C(CC(=O)N2CCOCC2)c2ccccc2)cc1 (configuration not stated) | 0.93 | 4
C=CCN1C(=O)NC(=O)C(=Cc2ccc(C(C)C)cc2)C1=O | 0.99 | 6
CCOc1ccc(NC2(c3ccccc3)C(=O)c3ccccc3C2=O)cc1 | 1.1 | 20
COc1ccc(C(=O)Nc2ccc3oc(-c4ccccc4Cl)nc3c2)cc1Br | 0.93 | 14
O=C1NC(=O)N(c2ccccc2Cl)C(=O)/C1=C\C=C\c1ccco1 | 1.2* | 62* | NS3h confirm=51*;SSB-DNA FP CB=96*;Cy5 SSB interf=1.2*;Cy5 interf conf=0.93
Cc1c(NC(=O)CN(c2cccc([N+](=O)[O-])c2)S(=O)(=O)c2ccccc2)c(=O)n(-c2ccccc2)n1C | 0.86 | 6
O=C1NC(=S)N/C1=C/c1ccc(OCc2cccc(C(=O)O)c2)cc1 | 1.1 | 62* | NS3h confirm=20;SSB-DNA FP CB=28;Cy5 SSB interf=0.99;Cy5 interf conf=0.77*
CC1CCc2c(sc(NC(=O)c3cncc(Br)c3)c2C(N)=O)C1 (configuration not stated) | 1 | 1
CC(=O)C(C(C)=O)c1cc(NS(=O)(=O)c2ccc(C)cc2)c2ccccc2c1O | 1 | 6
O=C(c1ccc(Cl)c(Cl)c1)N1CCN(c2ccc([N+](=O)[O-])c(N3CCOCC3)c2)CC1 | 0.65* | 22
CN1C(=O)C(=Cc2c(Cl)cccc2Cl)C(=O)N(C)C1=O | 0.99 | 42* | NS3h confirm=31;SSB-DNA FP CB=16;Cy5 SSB interf=0.97;Cy5 interf conf=0.9
SMILES | Cy5 interf NS3h | NS3h inh CB | others
CCOC(=O)c1c(NC(=O)COc2c(C)cc(C)cc2C)sc(C(=O)Nc2ccccc2)c1C | 0.96 | 3
Cc1ccc(-c2ccc(/C=C3\C(=O)NN(c4ccccc4)C3=O)o2)c([N+](=O)[O-])c1 | 0.92 | 25
O=C1NC(=O)N(c2ccc(Cl)cc2)C(=O)/C1=C/c1ccc(-c2ccccc2C(=O)O)o1 | 1.2 | 44* | NS3h confirm=56*;SSB-DNA FP CB=30;Cy5 SSB interf=0.95;Cy5 interf conf=0.91
O=C(CC1S/C(=N/N=C\c2ccccc2)NC1=O)Nc1ccc(C(=O)O)cc1 (configuration not stated) | 1.1 | 128* | NS3h confirm=53*;SSB-DNA FP CB=101*;Cy5 SSB interf=0.87;Cy5 interf conf=0.78*
O=C(/C=C/c1cccc(C(F)(F)F)c1)Nc1cccc(Cl)c1 | 0.95 | 10
COc1cc(C=C2C(=O)NC(=O)NC2=O)cc([N+](=O)[O-])c1O | 0.89 | 48* | NS3h confirm=34;SSB-DNA FP CB=60*;Cy5 SSB interf=0.89;Cy5 interf conf=0.95
CN1C(=O)C(=O)N(CC(=O)NCc2ccco2)C1=O | 0.75* | 74* | NS3h confirm=28;SSB-DNA FP CB=14;Cy5 SSB interf=0.77*;Cy5 interf conf=0.84
Cc1cc(C)n(-c2nc(Nc3cccc(C(F)(F)F)c3)nc(-n3nc(C)cc3C)n2)n1 | 0.96 | -2
COc1ccc(N2C(=O)c3ccccc3NC2c2cccc(F)c2)cc1 (configuration not stated) | 1 | 6
O=C(Oc1ccccc1C(=S)N1CCOCC1)c1ccc([N+](=O)[O-])cc1 | 0.89 | 2
CC(/C=C1\SC(=S)N(C(C(=O)O)c2ccccc2)C1=O)=C\c1ccccc1 (configuration not stated) | 0.94 | 24 | NS3h confirm=4;SSB-DNA FP CB=5;Cy5 SSB interf=0.97;Cy5 interf conf=0.69*
CCOc1ccc(N2C(=O)NC(=O)/C(=C\c3ccc(-c4ccccc4C(=O)O)o3)C2=O)cc1 | 1 | 67* | NS3h confirm=41;SSB-DNA FP CB=39;Cy5 SSB interf=0.96;Cy5 interf conf=0.95
O=C(Cc1ccccc1)NC(c1ccco1)c1ccc2cccnc2c1O (configuration not stated) | 1 | 13
Cc1ccc(-n2nc(C)c(-c3cccc([N+](=O)[O-])c3)c2C)cc1C | 0.9 | 4
CC(C)C(NS(=O)(=O)c1ccccc1[N+](=O)[O-])C(=O)Nc1cccc2ccccc12 (configuration not stated) | 0.82 | 16
CC(=O)Nc1ccc(-n2c(C)cc(/C=C(\C#N)C(=O)Nc3ccccc3)c2C)cc1 | 0.96 | 10
CC1(C)Cc2c(sc3ncn4nc(CSc5nc6ccccc6o5)nc4c23)C(C)(C)N1 | 1 | 5
O=C1NN(c2ccccc2)C(=O)/C1=C/c1ccc(-c2ccc(C(=O)O)cc2)o1 | 0.99 | 26
O=C(/C=C/c1ccccc1)NC(=S)Nc1cccc(-c2nc3ncccc3o2)c1 | 1 | -12
CC(=O)Nc1ccc(N2C(=O)/C(=C/c3ccc([N+](=O)[O-])cc3)C=C2c2ccccc2)cc1 | 1.4* | 37 | NS3h confirm=12;SSB-DNA FP CB=36;Cy5 SSB interf=1.1;Cy5 interf conf=0.99
Cc1ccc(/C=C2\C(=O)NC(=S)N(c3ccc(Br)cc3)C2=O)o1 | 1.1 | 7
Cc1ccccc1-n1c(O)c(C=C2C=CC=N2)c(=O)[nH]c1=S | 0.75* | 63* | NS3h confirm=58*;SSB-DNA FP CB=140*;Cy5 SSB interf=0.72*;Cy5 interf conf=0.74*
COc1ccc(OC)c(N2C(=O)NC(=O)/C(=C/C=C/c3ccccc3)C2=O)c1 | 0.92 | 49* | NS3h confirm=21;SSB-DNA FP CB=32;Cy5 SSB interf=0.98;Cy5 interf conf=0.83
CCOc1cc(/C=C2\C(=O)NN(c3ccc(Cl)c(Cl)c3)C2=O)ccc1OC(C)=O | 0.84 | 38 | NS3h confirm=29;SSB-DNA FP CB=11;Cy5 SSB interf=0.88;Cy5 interf conf=0.87
Cc1ccc(S(=O)(=O)NC(=NC(Cc2ccccc2)C(=O)O)c2ccccc2)cc1 (configuration not stated) | 0.74* | 20
SMILES | Cy5 interf NS3h | NS3h inh CB | others
CCc1cccc(NC2(c3ccccc3)C(=O)c3ccccc3C2=O)c1 | 0.76* | 69* | NS3h confirm=11;SSB-DNA FP CB=17;Cy5 SSB interf=0.93;Cy5 interf conf=0.94
C=CCN1C(=O)/C(=C\c2ccc(OCc3cccc4ccccc34)cc2)SC1=S | 1.1 | 4
C=CCN1C(=O)/C(=C/c2cccc(Br)c2)SC1=S | 0.94 | 0
O=C(/C=C/c1ccc2c(c1)OCO2)n1cnc2ccccc21 | 1 | -4
N#CC1=C(S)NC(=O)C(C#N)C12CCCCC2 (configuration not stated) | 0.96 | 44* | NS3h confirm=19;SSB-DNA FP CB=39;Cy5 SSB interf=0.94;Cy5 interf conf=0.9
Cc1ccc(N2C(=O)C=CC2=O)cc1[N+](=O)[O-] | 0.96 | 75* | NS3h confirm=61*;SSB-DNA FP CB=9;Cy5 SSB interf=0.94;Cy5 interf conf=0.94
COc1cc(/C=C2\SC(=S)N(C(C)C(=O)O)C2=O)ccc1O (configuration not stated) | 1 | 14
C=CCc1c(C)nc2c(C)c(-c3ccc(C)cc3)[nH]n2c1=O | 1.1 | 20
NC(=O)N=Nc1c(O)[nH]c2ccccc12 | 0.85 | 12
O=C(O/N=C(\c1ccccc1)c1ccncc1)c1ccc(Br)cc1 | 0.66* | 25
COc1cccc(OCCOc2c(Cl)cc(/C=C3/SC(=S)NC3=O)cc2OC)c1 | 0.97 | 70* | NS3h confirm=45;SSB-DNA FP CB=47;Cy5 SSB interf=0.97;Cy5 interf conf=0.79*
